Values joined by “and” are separate entries in the source; they are usually repeats but may differ in a detail not shown here. Equal entries are not always repeated. The whole screen tested about 5,500 compounds, of which about 2,000 (36%) were called active. About 18% were inconclusive and are not listed. No stated cut-off is given here; in the data, active means normalized growth mostly below about 0.91 (no sharp cut-off); inconclusive means no clear call, values can overlap the other calls; inactive means mostly above about 0.92. This is one part of the list.
Assay: chemical genetic growth profiling, strain panel (AID 1159580);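 further: tested at 20 µM; growth read once vehicle control cultures reached saturation at 30 °C; 1 = growth at the plate median or of vehicle wells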
Conditions: growth OD

Measured: normalized growth

O=C1NCC2(CCN(CCc3ccccc3)CC2)O1
inactive: S. cerevisiae deletion strains, locus YKL009W, strain mrt4, stronger effect = lower value 0.986 | S. cerevisiae deletion strains, locus YKL068W, stronger effect = lower value 0.995 | S. cerevisiae deletion strains, locus YKL085W, strain MDH1 (second series), stronger effect = lower value 0.995 | S. cerevisiae deletion strains, locus YKL085W, strain MDH1, stronger effect = lower value 0.995 | S. cerevisiae deletion strains, locus YKL160W, strain elf1, stronger effect = lower value 0.97 | S. cerevisiae deletion strains, locus YKL190W, strain CNB1, stronger effect = lower value 1 | S. cerevisiae deletion strains, locus YKR001C, strain vps1, stronger effect = lower value 0.999 | S. cerevisiae deletion strains, locus YKR026C, strain gcn3, stronger effect = lower value 0.939 | S. cerevisiae deletion strains, locus YKR091W, strain srl3, stronger effect = lower value 1.01 | S. cerevisiae deletion strains, locus YLL001W, strain dnm1, stronger effect = lower value 0.945 | S. cerevisiae deletion strains, locus YLL026W, stronger effect = lower value 1 | S. cerevisiae deletion strains, locus YLL041C, strain sdh2, stronger effect = lower value 0.999 | S. cerevisiae deletion strains, locus YLR027C, strain aat2, stronger effect = lower value 0.995 | S. cerevisiae deletion strains, locus YLR039C, strain RIC1, stronger effect = lower value 1 | S. cerevisiae deletion strains, locus YLR058C, strain SHM2, stronger effect = lower value 1.01 | S. cerevisiae deletion strains, locus YLR102C, strain apc9, stronger effect = lower value 0.999 | S. cerevisiae deletion strains, locus YLR113W, strain HOG1, stronger effect = lower value 0.964 | S. cerevisiae deletion strains, locus YLR221C, strain rsa3, stronger effect = lower value 1 | S. cerevisiae deletion strains, locus YLR258W, strain gsy2, stronger effect = lower value 1 | S. cerevisiae deletion strains, locus YLR262C, strain YPT6 (second series), stronger effect = lower value 0.981 | S. cerevisiae deletion strains, locus YLR262C, strain YPT6, stronger effect = lower value 0.968 | S. cerevisiae deletion strains, locus YLR268W, strain sec22, stronger effect = lower value 1.04 | S. cerevisiae deletion strains, locus YLR320W, strain mms22, stronger effect = lower value 1.02 | S. cerevisiae deletion strains, locus YLR330W, strain CHS5, stronger effect = lower value 1.01 | S. cerevisiae deletion strains, locus YLR342W, strain FKS1 (second series), stronger effect = lower value 1.01 | S. cerevisiae deletion strains, locus YLR342W, strain FKS1, stronger effect = lower value 0.994 | S. cerevisiae deletion strains, locus YLR357W, strain rsc2, stronger effect = lower value 0.981 | S. cerevisiae deletion strains, locus YLR370C, strain arc18, stronger effect = lower value 0.989 | S. cerevisiae deletion strains, locus YLR371W, strain rom2, stronger effect = lower value 1.01 | S. cerevisiae deletion strains, locus YLR384C, strain iki3, stronger effect = lower value 0.988 | S. cerevisiae deletion strains, locus YLR418C, strain cdc73, stronger effect = lower value 0.981 | S. cerevisiae deletion strains, locus YML016C, strain PPZ1, stronger effect = lower value 1 | S. cerevisiae deletion strains, locus YML032C, strain rad52, stronger effect = lower value 1.02 | S. cerevisiae deletion strains, locus YML120C, strain ndi1, stronger effect = lower value 0.984 | S. cerevisiae deletion strains, locus YML124C, strain tub3, stronger effect = lower value 0.996 | S. cerevisiae deletion strains, locus YMR058W, strain fet3, stronger effect = lower value 0.979 | S. cerevisiae deletion strains, locus YMR078C, strain ctf18, stronger effect = lower value 1 | S. cerevisiae deletion strains, locus YMR125W, strain sto1, stronger effect = lower value 0.97 | S. cerevisiae deletion strains, locus YMR129W, stronger effect = lower value 0.98 | S. cerevisiae deletion strains, locus YMR205C, strain PFK2, stronger effect = lower value 1.01 | S. cerevisiae deletion strains, locus YMR223W, strain ubp8, stronger effect = lower value 0.978 | S. cerevisiae deletion strains, locus YMR231W, strain pep5, stronger effect = lower value 0.994 | S. cerevisiae deletion strains, locus YMR263W, strain SAP30, stronger effect = lower value 1.02 and 1 | S. cerevisiae deletion strains, locus YMR307W, strain GAS1, stronger effect = lower value 0.884 | S. cerevisiae deletion strains, locus YNL067W, strain RPL9B, stronger effect = lower value 1.02 | S. cerevisiae deletion strains, locus YNL071W, strain lat1, stronger effect = lower value 1.01 | S. cerevisiae deletion strains, locus YNL128W, strain TEP1, stronger effect = lower value 1.02 | S. cerevisiae deletion strains, locus YNL153C, strain GIM3, stronger effect = lower value 1.02 and 1.04 | S. cerevisiae deletion strains, locus YNL175C, strain NOP13, stronger effect = lower value 1.01 | S. cerevisiae deletion strains, locus YNL183C, strain NPR1, stronger effect = lower value 0.904 | S. cerevisiae deletion strains, locus YNL197C, strain WHI3, stronger effect = lower value 0.992 | S. cerevisiae deletion strains, locus YNL209W, strain ssb2, stronger effect = lower value 0.998 | S. cerevisiae deletion strains, locus YNL224C, strain SQS1, stronger effect = lower value 0.995 | S. cerevisiae deletion strains, locus YNL233W, strain BNI4, stronger effect = lower value 1.02 | S. cerevisiae deletion strains, locus YNL248C, strain rpa49, stronger effect = lower value 1.01 | S. cerevisiae deletion strains, locus YNL250W, strain rad50, stronger effect = lower value 1 | S. cerevisiae deletion strains, locus YNL271C, strain bni1, stronger effect = lower value 1.01 | S. cerevisiae deletion strains, locus YNL298W, strain CLA4, stronger effect = lower value 0.989 | S. cerevisiae deletion strains, locus YNL307C, strain MCK1, stronger effect = lower value 1.01 | S. cerevisiae deletion strains, locus YNL322C, strain KRE1 (second series), stronger effect = lower value 0.999 | S. cerevisiae deletion strains, locus YNL322C, strain KRE1, stronger effect = lower value 1 and 1.01 | S. cerevisiae deletion strains, locus YNR049C, strain mso1, stronger effect = lower value 0.987 | S. cerevisiae deletion strains, locus YNR052C, strain pop2, stronger effect = lower value 1 | S. cerevisiae deletion strains, locus YOL006C, strain TOP1, stronger effect = lower value 1.07 | S. cerevisiae deletion strains, locus YOL012C, strain htz1 0.911 | S. cerevisiae deletion strains, locus YOL147C, strain pex11, stronger effect = lower value 0.996 | S. cerevisiae deletion strains, locus YOR001W, strain rrp6, stronger effect = lower value 0.985 | S. cerevisiae deletion strains, locus YOR061W, strain CKA2, stronger effect = lower value 1.01 | S. cerevisiae deletion strains, locus YOR069W, strain VPS5, stronger effect = lower value 0.99 | S. cerevisiae deletion strains, locus YOR070C, strain gyp1, stronger effect = lower value 1 | S. cerevisiae deletion strains, locus YOR080W, strain dia2, stronger effect = lower value 0.988 | S. cerevisiae deletion strains, locus YOR083W, strain WHI5 (second series), stronger effect = lower value 1 | S. cerevisiae deletion strains, locus YOR083W, strain WHI5, stronger effect = lower value 0.988 | S. cerevisiae deletion strains, locus YOR106W, strain vam3, stronger effect = lower value 0.979 | S. cerevisiae deletion strains, locus YOR136W, strain idh2, stronger effect = lower value 0.988 | S. cerevisiae deletion strains, locus YOR144C, strain elg1, stronger effect = lower value 1 | S. cerevisiae deletion strains, locus YOR184W, strain ser1, stronger effect = lower value 0.993 | S. cerevisiae deletion strains, locus YOR231W, strain MKK1, stronger effect = lower value 0.979 | S. cerevisiae deletion strains, locus YOR265W, strain rbl2, stronger effect = lower value 0.999 | S. cerevisiae deletion strains, locus YOR270C, strain vph1, stronger effect = lower value 0.975 | S. cerevisiae deletion strains, locus YOR290C, strain snf2, stronger effect = lower value 1 | S. cerevisiae deletion strains, locus YOR316C, strain cot1, stronger effect = lower value 0.999 | S. cerevisiae deletion strains, locus YPL051W, strain arl3, stronger effect = lower value 0.995 | S. cerevisiae deletion strains, locus YPL055C, strain LGE1, stronger effect = lower value 0.993 and 1 | S. cerevisiae deletion strains, locus YPL078C, strain atp4, stronger effect = lower value 0.991 | S. cerevisiae deletion strains, locus YPL106C, strain sse1, stronger effect = lower value 1 | S. cerevisiae deletion strains, locus YPL240C, strain hsp82, stronger effect = lower value 0.986 | S. cerevisiae deletion strains, locus YPL241C, strain CIN2, stronger effect = lower value 1.01 | S. cerevisiae deletion strains, locus YPL256C, strain CLN2, stronger effect = lower value 0.986 | S. cerevisiae deletion strains, locus YPR119W, strain clb2, stronger effect = lower value 1 | S. cerevisiae deletion strains, locus YPR141C, strain kar3, stronger effect = lower value 0.997 | S. cerevisiae deletion strains, locus YPR163C, strain tif3, stronger effect = lower value 1.01 | S. cerevisiae deletion strains, locus YPR167C, strain met16, stronger effect = lower value 1 | S. cerevisiae deletion strains, strain wtn01, stronger effect = lower value 0.997 | S. cerevisiae strains, strain wild type, stronger effect = lower value 1.01

Reference: PubChem BioAssay AID1159580 (chemical genetic matrix, 2015)
